We go through 38 compounds from PubChem BioAssay AID977622 (Broad Institute, 2014).

Fewer than 10 of roughly 1,900 compounds were called active. Inconclusive results (about 39%) are left out.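 How the source made its calls: active means Green signal of the normal strain falls at least twice as much as red signal of the resistant mutant, with overall culture growth loss under a set limit; inconclusive means no clear call, values can overlap the other calls; inactive means the rest.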 These entries were drawn from the full list.

Test [1] in a line: wild-type E. coli growth inhibition versus h38 humanized strain – h38 mutant RFP, wild-type GFP, cherry-pick, dose response (AID 977622). The note with it: activity change: E. coli mixed culture, total growth OD600 at 50 uM, at 50 µM.
The test system of test [2] is E. coli h38 humanized mutant ribosome RFP fluorescence, mixed culture, 24 h. The description is as above. The note with it: h38 mutant RFP at 50 uM; at 50 µM.

With `CN(C)CCCN(C(=O)CCOc1ccccc1)c1nc2c(F)cccc2s1`, in test [1], the activity change was -10.6% and the compound was called inactive. For the same compound, the activity change in test [2] was -7.27%.
As for `CC(NC(=O)c1ccc(CS(=O)(=O)c2ccc(Cl)cc2)o1)c1ccc2c(c1)OCCO2` (stereo unspecified), in test [1], the activity change was -24.9% and the call was inactive. Moreover, the activity change in test [2] is 17.5%.
With `NS(=O)(=O)c1ccc(NC(=O)c2cc(Cl)sc2Cl)cc1`, in test [1], the activity change worked out at 0.867% and the compound was called inactive. Moreover, the activity change in test [2] is 13.3%.
As for `CC(C)(CC(=O)O)CC(=O)NCc1c(Cl)cccc1Sc1ccc(Cl)cc1`, in test [1], the activity change was -12.9% and the compound was classed as inactive.
Regarding `C[C@H]1CN([C@@H](C)CO)C(=O)c2c(c3ccccc3n2C)-c2ccccc2CO[C@@H]1CN(C)Cc1ccncc1`, in test [1], the activity change was -20.6% and the compound was classed as inactive. In test [2], the activity change is -32.1%.
The matching figures for `CCCCc1n(CC(=O)c2ccc(Cl)cc2)c2ccccc2[n+]1C`: -11.8%, “inactive” and 5.85%.
As for `Cc1noc(C)c1NC(=O)Nc1ccc2c(c1)C(=O)N([C@H](C)CO)C[C@H](C)[C@H](CN(C)C(=O)Nc1ccc3c(c1)OCO3)OCCCC[C@H](C)O2`, the activity change in test [1] is -22%; in test [2], -9.02%. Further, the result in test [1] was inactive.
As to `Cc1cccc(-c2ccc([C@H]3[C@@H](CO)N4CCCCN(S(=O)(=O)c5ccccc5C)C[C@@H]34)cc2)c1`, in test [1], the activity change was -22.4% and the outcome was inactive. In addition, the activity change in test [2] worked out at 18.9%.
The corresponding values for `Cc1ccccc1CSCC(=O)Nc1ccccc1F` are 0.464%, “inactive” and -14.9%.
Take `Cc1ccc(-n2nnnc2SCC(=O)NC2CCCc3ccccc32)cc1` (stereo unspecified): the outcome in test [1] was inactive. Besides, in test [2], the activity change amounted to 6.43%.
Regarding `Cc1ccc(C(=O)Nc2cccc3[nH]c(C(F)(F)F)nc23)cc1`, in test [1], the activity change is -24.3% and the compound was classed as inactive. Besides, the activity change in test [2] is -27.5%.
In the case of `CS(=O)(=O)Nc1ccccc1C(=O)NCCSc1ccccc1`, the compound was called inactive in test [1]. Moreover, in test [2], the activity change is -11.5%.
Consider `O=C(C[n+]1ccn(-c2ccccc2)c1)c1ccc([N+](=O)[O-])cc1`, for which, in test [1], the activity change was -2.75% and the compound was classed as inactive. The activity change in test [2] is -5.23%.
The corresponding values for `CCOC(=O)c1cnc2ccccc2c1NCc1ccco1` are -29.3%, “inactive” and -3.48%.
As for `NC(=O)C1CCN(c2cc(Cl)ccc2[N+](=O)[O-])CC1`, the activity change in test [1] was -7.61%; in test [2], -0.291%. In addition, the result in test [1] was inactive.
The matching figures for `COCCn1c(SCc2nc3ccccc3s2)nc2ccccc21`: 15.3%, 9.77% and “inactive”.
On to `CC(=O)c1cccc(NC(=O)COC(=O)CCC(=O)c2ccc(F)cc2)c1`, for which the activity change in test [1] was -8.28%; in test [2], 14.5%. For the same compound, the compound was called inactive in test [1].
For `OCCC1CN(Cc2cnc(-c3ccc(Cl)cc3)nc2)CCN1C1CCCCC1` (stereo unspecified), in test [1], the activity change is -4.88% and the compound was called inactive.
On to `CN1c2ccccc2-c2nc3ccccc3n2C1c1ccncc1` (stereo unspecified), for which the activity change is -2.28% in test [1] and -4.12% in test [2]. The call in test [1] was inactive.
In the case of `C=C1c2cc3c(cc2NC(=S)N1Cc1ccccc1)OCO3`, the activity change in test [1] is -19.2%; in test [2], -23.6%. Further, the result in test [1] was inactive.
Regarding `CC(=O)c1cccc(NC(=O)C2CCCN(S(C)(=O)=O)C2)c1` (stereo unspecified), in test [1], the activity change worked out at 4.2% and the compound was classed as inactive.
`CC(C)CC#Cc1ccc([C@@H]2[C@@H](CO)N3C(=O)CN(C(=O)Cc4ccccc4)C[C@@H]23)cc1`: in test [1], the activity change came to 9.26% and the result was inactive. Further, in test [2], the activity change worked out at 19.9%.
For `OC(COc1ccc(Cl)cc1)CN1CCN(c2ccccn2)CC1` (stereo unspecified), in test [1], the activity change was -8.02% and the outcome was inactive.
With `CN(CC(=O)Nc1cccc(F)c1)C(=O)Cn1c(=O)oc2ccccc21`, the results for the activity change in test [1] and in test [2] were 2.16% and 60%, respectively. Further, the outcome in test [1] was inactive.
As for `CCN(CC)S(=O)(=O)c1ccc(O)c(C(=O)OCC(=O)NC23CC4CC(CC(C4)C2)C3)c1`, in test [1], the activity change is -19.8% and the call was inactive.
As for `CC1(CCC(=O)N2CCCC(N3CCN(c4ccc(F)cc4)CC3)C2)CC1` (stereo unspecified), in test [1], the activity change was -2.02% and the result was inactive. In addition, the activity change in test [2] worked out at 22.3%.
The corresponding values for `CCc1ccc(NC(=O)CCc2c(C)nn(-c3ccc(N4CCCCC4)nn3)c2C)cc1` are -4.17%, “inactive” and -12.8%.
The corresponding values for `COc1cccc(C(=O)c2c[nH]c(C(=O)NCc3cccnc3)c2)c1` are -3.41%, “inactive” and 13.5%.
The corresponding values for `COc1ccc(NS(=O)(=O)c2cc(NC(=O)CNC(=O)c3cccc(OC)c3)ccc2C)cc1` are -27.6%, “inactive” and -12.3%.
`O=C(Nc1ccc(Cl)cn1)c1ccc([N+](=O)[O-])o1`: in test [1], the activity change was -3.86% and the compound was called inactive. In addition, in test [2], the activity change worked out at 54.7%.
For the compound `COc1cccc(CC(=O)OC(C)C(=O)NCc2ccc3c(c2)OCO3)c1` (stereo unspecified), in test [1], the activity change was -31% and the result was inactive. The activity change in test [2] is 6.13%.
`O=S(=O)(Cc1ccccc1)N1CCCCN2[C@@H](CO)[C@H](c3ccc(C#Cc4ccccc4)cc3)[C@@H]2C1`: the results for the activity change in test [1] and in test [2] were 2.15% and 11.8%, respectively. Further, the call in test [1] was inactive.
The corresponding values for `Nc1[nH]c(C(=O)c2ccccc2)c(-c2ccc(Cl)cc2)c1C(=O)NCCc1c[nH]c2ccccc12` are -15.2%, 2% and “inactive”.
For `Cc1ccccc1-n1c([C@@H]2C[C@H]2c2ccccc2)n[nH]c1=S`, in test [1], the activity change was -23.8% and the call was inactive.
For the compound `COc1ccc(OC)c(NC(=O)COC(=O)CCNc2ccccc2OC)c1`, in test [1], the activity change was -9.13% and the result was inactive. Further, the activity change in test [2] was -0.869%.
The matching figures for `Cc1ccc(NC(=O)c2ccc3c(c2)OCO3)cc1S(=O)(=O)N1CCOCC1`: -35.8%, “inactive” and -6.07%.
The corresponding values for `COc1ccc(NC(=O)CN(c2ccccc2OC)S(=O)(=O)c2cccs2)cc1Cl` are -14.2%, “inactive” and 19%.
On to `Cc1cccc(OCCC(=O)N(C)CC(=O)Nc2cccc3ccccc23)c1`, for which the activity change in test [1] is -25.4%; in test [2], 27.9%. In test [1], the call was inactive.
